In PubChem BioAssay (NCI):
Compounds without any hit were thinned out: in the full panel of roughly 83,000, 20% have a hit.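 Note: values are percent growth. 100 is the growth of untreated cells, values between 100 and 0 indicate rising inhibition; between -100 and 0 indicates cell death.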 A number with no mark means an inactive call. The source made the active and inactive calls. The calls were made as follows: active = growth percent below 10; inactive = the rest.

Assays:
Assay in all cases: NCI-60 one-dose screen, 48 h (100 = growth as untreated, 0 = no growth, -100 = all killed)
Details in all cases: 10 µM unless noted
HCT-15 colon = system: HCT-15 colon
HT29 colon = system: HT29 colon
SNB-75 CNS = system: SNB-75 CNS
SNB-19 CNS = system: SNB-19 CNS
U251 CNS = system: U251 CNS
PC-3 prostate = system: PC-3 prostate
SK-MEL-5 melanoma = system: SK-MEL-5 melanoma
UACC-62 melanoma = system: UACC-62 melanoma
LOX IMVI melanoma = system: LOX IMVI melanoma
SK-MEL-28 melanoma = system: SK-MEL-28 melanoma

## COc1cccc(/C=C/C(=O)/C=C(/C=C/c2cccc(OC)c2OC)OB(F)F)c1OC
HCT-15 colon
  growth: 29.4%
HT29 colon
  growth: 49.2%
SNB-75 CNS
  growth: 65.8%
SNB-19 CNS
  growth: 77.7%
U251 CNS
  growth: 36.4%
PC-3 prostate
  growth: 57.9%
SK-MEL-5 melanoma
  growth: 93.4%
UACC-62 melanoma
  growth: 42.4%

## CC(=O)O[C@H]1C[C@@]2(C)[C@@H](C[C@@H](O)[C@H]3[C@@]4(C)CC[C@H](N5CCCC5)[C@@H](C)[C@@H]4CC[C@@]32C)/C1=C(\CCC=C(C)C)C(=O)O
HCT-15 colon
  growth: 94.5%
HT29 colon
  growth: 103%
SNB-75 CNS
  growth: 97.7%
SNB-19 CNS
  growth: 99.6%
U251 CNS
  growth: 99.5%
PC-3 prostate
  growth: 92.8%
SK-MEL-5 melanoma
  growth: 96.2%
UACC-62 melanoma
  growth: 94.9%
LOX IMVI melanoma
  growth: 97%

## CN1CCN(Cc2ccc(NC(=O)c3cncc(C#Cc4c(N)ncc5ccccc45)c3)cc2C(F)(F)F)CC1
HCT-15 colon
  growth: -71.7% (active)
HT29 colon
  growth: -70.1% (active)
SNB-75 CNS
  growth: -94.4% (active)
SNB-19 CNS
  growth: -82% (active)
U251 CNS
  growth: -98.7% (active)
PC-3 prostate
  growth: -57.8% (active)
SK-MEL-5 melanoma
  growth: -91.9% (active)
UACC-62 melanoma
  growth: -93.8% (active)
LOX IMVI melanoma
  growth: -94.3% (active)

## COc1cc(/C=N/NC(=O)c2ccc3nc(-c4ccc(Cl)cc4)[nH]c3c2)cc(OC)c1OC
HCT-15 colon
  growth: 96%
HT29 colon
  growth: 39.9%
SNB-75 CNS
  growth: 86.6%
SNB-19 CNS
  growth: 71%
U251 CNS
  growth: 53.2%
PC-3 prostate
  growth: 59.9%
SK-MEL-5 melanoma
  growth: 41.9%
UACC-62 melanoma
  growth: 28.7%
LOX IMVI melanoma
  growth: 50.6%

## [2H]C([2H])([2H])Oc1ccc(/C=C/C(=O)/C=C(/C=C/c2ccc(OC([2H])([2H])[2H])c(OC([2H])([2H])[2H])c2OC([2H])([2H])[2H])OB(F)F)c(OC([2H])([2H])[2H])c1OC([2H])([2H])[2H]
HCT-15 colon
  growth: 39.6%
HT29 colon
  growth: 38.5%
SNB-75 CNS
  growth: 57.1%
SNB-19 CNS
  growth: 83%
U251 CNS
  growth: 47.7%
PC-3 prostate
  growth: 67.6%
SK-MEL-5 melanoma
  growth: 92.4%
UACC-62 melanoma
  growth: 56.5%
LOX IMVI melanoma
  growth: 13.2%

## CN(C)C(=O)OCc1ccc2c(Cl)cc(Cl)c(O)c2n1
HCT-15 colon
  growth: 22.8%
HT29 colon
  growth: 94%
SNB-75 CNS
  growth: 48%
SNB-19 CNS
  growth: 29.7%
U251 CNS
  growth: 18.5%
PC-3 prostate
  growth: 46.4%
SK-MEL-5 melanoma
  growth: 27.4%
UACC-62 melanoma
  growth: -4.4% (active)
LOX IMVI melanoma
  growth: 15.9%

## Clc1ccc2c(NCCCn3cnc4c(N5CCCC5)nc(Cl)nc43)ccnc2c1
HCT-15 colon
  growth: 95.5%
HT29 colon
  growth: 100%
SNB-75 CNS
  growth: 86.3%
SNB-19 CNS
  growth: 103%
U251 CNS
  growth: 99.8%
PC-3 prostate
  growth: 91.9%
SK-MEL-5 melanoma
  growth: 99.7%
UACC-62 melanoma
  growth: 101%
LOX IMVI melanoma
  growth: 90.2%

## COc1cc(CNC(=O)CCCC/C=C/C(C)C)ccc1OCc1cn(-c2cccc([N+](=O)[O-])c2)nn1
HCT-15 colon
  growth: 77.9%
HT29 colon
  growth: 88.9%
SNB-75 CNS
  growth: 92%
SNB-19 CNS
  growth: 68.2%
U251 CNS
  growth: 85.3%
PC-3 prostate
  growth: 82.2%
SK-MEL-5 melanoma
  growth: 93.2%
UACC-62 melanoma
  growth: 70.1%
LOX IMVI melanoma
  growth: 92.9%
SK-MEL-28 melanoma
  growth: 106%

## C/C(=C(\c1ccc(OCCCN(C)C)cc1)c1ccc(OC(=O)Cc2ccccc2)cc1)c1ccc(Cl)cc1
HCT-15 colon
  growth: 45.2%
HT29 colon
  growth: 4.56% (active)
SNB-75 CNS
  growth: 77.3%
SNB-19 CNS
  growth: 89.8%
U251 CNS
  growth: 55%
PC-3 prostate
  growth: 75.9%
SK-MEL-5 melanoma
  growth: 82.7%
UACC-62 melanoma
  growth: 81.8%
LOX IMVI melanoma
  growth: 3.29% (active)

## CC(C)(C)c1ccc(C(=O)Nc2sc3c(c2C#N)CCC(=O)C3)cc1
HCT-15 colon
  growth: -18.5% (active)
HT29 colon
  growth: 5% (active)
SNB-75 CNS
  growth: -6.69% (active)
SNB-19 CNS
  growth: 14.1%
U251 CNS
  growth: 16.4%
PC-3 prostate
  growth: 8.36% (active)
SK-MEL-5 melanoma
  growth: -69.8% (active)
UACC-62 melanoma
  growth: 9.35% (active)
LOX IMVI melanoma
  growth: 10.5%

## O=C(Nc1ncc(Cc2ccc(Cl)cc2)s1)C1=NCCCCN1
HCT-15 colon
  growth: 98.9%
HT29 colon
  growth: 102%
SNB-75 CNS
  growth: 102%
SNB-19 CNS
  growth: 106%
U251 CNS
  growth: 106%
PC-3 prostate
  growth: 101%
SK-MEL-5 melanoma
  growth: 99.8%
UACC-62 melanoma
  growth: 97.7%
LOX IMVI melanoma
  growth: 98.7%

## COc1ccc(-c2cc(-c3ccc(Cl)cc3)c(C#N)c(=O)n2CCCCC(=O)NO)cc1
HCT-15 colon
  growth: 20.9%
HT29 colon
  growth: 83.9%
SNB-75 CNS
  growth: 76.7%
SNB-19 CNS
  growth: 78%
U251 CNS
  growth: 69.7%
PC-3 prostate
  growth: 70.6%
SK-MEL-5 melanoma
  growth: 39.1%
UACC-62 melanoma
  growth: 87.1%
LOX IMVI melanoma
  growth: -14.3% (active)

## Cc1ccc2nc(/C=C/c3ccc(N(C)C)cc3)cc(C)c2c1
HCT-15 colon
  growth: 18%
HT29 colon
  growth: 2.01% (active)
SNB-75 CNS
  growth: 14.5%
SNB-19 CNS
  growth: 26.2%
U251 CNS
  growth: 26.2%
PC-3 prostate
  growth: 38.9%
SK-MEL-5 melanoma
  growth: 33.3%
UACC-62 melanoma
  growth: 23.2%
LOX IMVI melanoma
  growth: 34.1%
